# The supplement of paper PMC6607015
# Structures can show the parent of a compound that is named as a salt.
# Columns and labels:
# Conditions in all cases: compound concentration in added solution (µM; 5 µl added to 20 µl cells): 10; 18 h
# A431 [1] = test: LBPA endosome anti-LBPA integrated intensity (sum per cell), Z-score; higher = more LBPA staining
# In short: (§1)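 Four 20× images per well were taken of HeLa MZ or A431 cells that had been seeded at 3,500 per well in 20 µl onto 5 µl of 10 µM compound solution in duplicate 384-well imaging plates. Before imaging, cells were incubated 18 h, fixed in 4% PFA and stained with 6C4 anti-LBPA antibody, filipin, propidium iodide and CellTracker green. Values are Z-scores normalised in AcuityXpress from MetaXpress-derived per-cell integrated LBPA or filipin intensity, either whole-cell or within LBPA endosomes.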
# HeLa MZ [2] = test: as above
# In short: as §1
# A431 [3] = test: whole-cell filipin (free cholesterol) integrated intensity, Z-score; higher = more cholesterol staining
# In short: as §1
# HeLa MZ [4] = test: as above
# In short: as §1
# A431 [5] = test: filipin (cholesterol) integrated intensity within LBPA endosomes, Z-score; higher = more cholesterol in LBPA endosomes
# In short: as §1
# HeLa MZ [6] = test: as above
# In short: as §1
Compound,LBPA endosome anti-LBPA integrated intensity (z-score) (A431 [1]),LBPA endosome anti-LBPA integrated intensity (z-score) (HeLa MZ [2]),whole-cell filipin (z-score) (A431 [3]),whole-cell filipin (z-score) (HeLa MZ [4]),filipin (z-score) (A431 [5]),filipin (z-score) (HeLa MZ [6])
C[C@]12N[C@H](Cc3ccccc31)c1ccccc12 [Dizocilpine maleate],-0.337,0.113,-0.302,-0.304,-0.361,-0.275
CCCN1C[C@H](CSC)C[C@@H]2c3cccc4[nH]cc(c34)C[C@H]21 [Pergolide mesylate],2.35,1.89,-0.261,-0.788,0.495,0.499
CN1[C@@H]2CC[C@H]1C[C@@H](OC(=O)C(CO)c1ccccc1)C2 (stereo not given in full) [Atropine sulfate monohydrate],-0.568,-0.87,-0.533,-0.945,-0.5,-0.345
CCC1(c2cccc(O)c2)CCCCN(C)C1 (stereo not given) [Meptazinol hydrochloride],-0.527,-0.173,0.166,-0.306,-0.402,-0.0124
C[N+]1(C)CCOC(O)(c2ccc(-c3ccc(C4(O)C[N+](C)(C)CCO4)cc3)cc2)C1 (stereo not given) [Hemicholinium bromide],-0.629,-1.27,-0.551,-0.638,-0.55,-0.667
CCN[C@@H](C)Cc1cccc(C(F)(F)F)c1 [Dexfenfluramine hydrochloride],-0.18,-0.965,-0.95,-0.721,-0.444,-0.703
CNC(C)(C)Cc1ccccc1 [Mephentermine hemisulfate],-0.473,-0.965,-0.48,-0.125,-0.471,-0.403
OC(c1ccccc1)(c1ccccc1)C1CCNCC1 [Azacyclonol],-0.397,-0.253,-0.445,-0.666,-0.198,0.228
CN[C@@H]1[C@@H](O)[C@@H](O[C@@H]2[C@@H](O)[C@H](O[C@H]3O[C@H](CN)CC[C@H]3N)[C@@H](N)C[C@H]2N)OC[C@]1(C)O.CN[C@@H]1[C@@H](O)[C@@H](O[C@@H]2[C@@H](O)[C@H](O[C@H]3O[C@H]([C@@H](C)N)CC[C@H]3N)[C@@H](N)C[C@H]2N)OC[C@]1(C)O.CN[C@@H]1[C@@H](O)[C@@H](O[C@@H]2[C@@H](O)[C@H](O[C@H]3O[C@H]([C@@H](C)NC)CC[C@H]3N)[C@@H](N)C[C@H]2N)OC[C@]1(C)O [Gentamicine sulfate],-0.58,-1.17,-1.14,-0.98,-0.535,-0.682
Fc1ccc(C(OCCN2CCN(CCCc3ccccc3)CC2)c2ccc(F)cc2)cc1,3.21,,1.65,,2.65,
C[C@]12CCC(=O)C=C1C=C[C@@H]1[C@@H]2CC[C@@]2(C)[C@H]1CC[C@@]2(O)CCC(=O)O [Canrenoic acid potassium salt],-0.568,-1.1,-1.15,-1.15,-0.611,-0.819
C[N+]1(C)[C@@H]2CC[C@H]1C[C@@H](OC(=O)C(CO)c1ccccc1)C2 (stereo not given in full) [Methylatropine nitrate],-0.382,0.224,-0.241,0.542,-0.375,-0.173
O=C([O-])c1ccccc1-c1c2cc(Br)c(=O)cc-2oc2[c]([Hg+])c([O-])c(Br)cc12.[Na+].[Na+].[OH-] [Merbromin],-0.53,-1.95,-0.246,-0.654,-0.525,-0.65
O=P1(N(CCCl)CCCl)NCCCO1 (stereo not given) [Cyclophosphamide],-0.0725,1.02,0.399,0.209,-0.311,0.352
Oc1ccc2c3c1O[C@H]1[C@@H](O)CC[C@@]4(O)[C@@H](C2)N(CC2CCC2)CC[C@]314 [Nalbuphine hydrochloride],-0.515,-0.32,-0.797,-0.749,-0.572,-0.371
C[C@]12Cc3c[nH]nc3C[C@@H]1CC[C@@H]1[C@@H]2CC[C@@]2(C)[C@H]1CC[C@]2(C)O [Stanozolol],0.154,1.15,0.353,-0.167,0.0473,-0.12
COc1ccc(CCN2CCC(Nc3nc4ccccc4n3Cc3ccc(F)cc3)CC2)cc1 [Astemizole],,-0.627,,-1.11,,2.12
CC(=O)[C@H]1CC[C@H]2[C@@H]3CC[C@H]4C[C@H](O)CC[C@]4(C)[C@H]3C(=O)C[C@]12C [Alfaxalone],1.82,1.23,0.358,-0.273,0.378,-0.0632
NC(=O)CN1CCCC1=O [Piracetam],-0.558,-0.0728,-0.653,-0.301,-0.56,-0.514
CN(C)C(=O)Oc1cc(OC(=O)N(C)C)cc(C(O)CNC(C)(C)C)c1 (stereo not given) [Bambuterol hydrochloride],-0.585,-0.352,-0.328,-0.434,-0.64,-0.586
C=CCC1(CC(C)C)C(=O)NC(=O)NC1=O [Butalbital],-0.477,-0.493,-0.608,-0.648,-0.55,-0.51
CN1[C@@H]2CC[C@H]1C[C@@H](OC1c3ccccc3CCc3ccccc31)C2 [Deptropine citrate],3.21,1.46,1.8,-0.333,2.68,1.23
CC(Cc1ccccc1)NCCC(c1ccccc1)c1ccccc1 (stereo not given) [Prenylamine lactate],,1.19,,1.27,,2.44
Oc1cc(Cl)ccc1Oc1ccc(Cl)cc1Cl [Triclosan],-0.463,0.177,-0.0345,3.99,-0.336,-0.129
